# From PubChem BioAssay AID485338 (The Scripps Research Institute Molecular Screening Center, 2010)
# Measured potencies and affinities stand elsewhere. Activity calls are given as the source filed them.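 Rule for the calls: active = mean inhibition of cell viability at 10 µM of at least 40% (some results past the limit were not filed as active); inactive = the rest.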
# Assay: DLD-1 cell viability reduction – luminescence, round 1, cytotoxicity control for KLF5 inhibitor project, late-stage follow-up (AID 485338)
# Settings: DLD-1 viability, CellTiter-Glo ATP luminescence; series mostly up to 20 µM; inhibition of viability: at the top concentration
row,Structure (SMILES),inhibition of viability
1,Cc1ccc2nc(NC(=O)CCCc3nc4ccccc4s3)sc2c1,11.9% (inactive)
2,COC(=O)c1ccc2nc(Nc3nc4ccc(F)cc4s3)sc2c1,44.6% (inactive)
3,CCCc1ccc(-c2ccc(/C=C/C(=O)O)cc2)nc1,-3.09% (inactive)
4,CCOC(=O)c1sc(NC(=O)c2ccc3ncsc3c2)nc1C,16.3% [at 10 µM] (inactive)
